Screening results from PubChem.
Rows were chosen to be rich in hits. Some 4.2% of all compounds tested hit in one or more screens of this group.
SW480 rereplic – induces DNA re-replication in SW480 colon adenocarcinoma cells; SW480 DNA re-replication, Hoechst DNA content imaging, 48 h; Potency, µM (highest dose often 46.1 µM), for the others: at the top dose re-replication activation, most hits filed as activators; hit rate 1.8% among 340,000; AID 624297; also: % of control where 0% means no effect; nearly all actives have a fitted effect of over 55% in size
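Readout is total intensity of Hoechst-stained nuclei, excited at 405 nm and collected at 500-530 nm. Compound treatment lasted 48 hr at 37 C in 5% CO2 before staining.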
Integrin act MD – activators of alpha7 integrin expression for muscular dystrophy. hit rate 0.064% among 350,000. alpha7betagal myoblasts, beta-gal FDG fluorescence, 48 h. Potency, µM (top dose mostly 38.3 µM), inactives show top-dose activation, most hits filed as activators. AID 624291;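 also: 100% = response of the positive control SU9516; nearly all actives have a fitted effect of over 60% in size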
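Alpha7betagal+/- myoblasts (passage 13) were plated 16-24 hr, then exposed to compounds (1:260 dilution of DMSO stock) for 48 hours at 37C. After MPER lysis, β-galactosidase reporter activity was read as FDG fluorescence (ex 480/em 540) after 30 minutes.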
MCF10A rereplic – inducers of DNA re-replication in MCF 10A breast cells; AID 624296; hit rate 2.9% among 350,000; Potency, µM (series often up to 46.1 µM), without a hit: at the top dose activity, positive = re-replication, actives largely listed as activators; MCF 10A DNA re-replication, Hoechst nuclear intensity, 48 h; also: % of control where 0% means no effect; nearly all actives have a fitted effect of over 50% in size
Mito fusion yeast – inhibitors of mitochondrial division or activators of mitochondrial fusion. S. cerevisiae fusion-defective mutant growth rescue, CellTiterGlo 48 h. Potency, µM (titrated, usually from 46.1 µM), inactives show at the highest dose growth rescue (activation), usual class: activators. hit rate 0.23% among 320,000; also: % of control where 0% means no effect; nearly all actives have a fitted effect of over 45% in size
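Growth-rescue viability read-out: after 48 h at the non-permissive 37C in glycerol/ethanol YPEG, yeast mitochondrial fusion mutants are measured by CellTiterGlo luminescence; compounds (23 nl pinned per well) restoring growth score as division inhibitors or fusion activators.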
A-T KAP1 phos – potential ataxia-telangiectasia treatments restoring KAP-1 phosphorylation. F2112 A-T fibroblasts, KAP-1 phosphorylation AlphaLISA; neocarzinostatin DNA damage 30 min before lysis. Potency, µM (highest dose often 57.5 µM), inactives show at the top dose activation, most hits filed as activators. hit rate 0.19% among 320,000; also: % of control where 0% means no effect; nearly all actives have a fitted effect of over 45% in size
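ATM-like activity read as KAP-1 phosphorylation via AlphaLISA donor/acceptor antibody pairs after lysis and 6 hr at 25C. Cells were ATM-null patient fibroblasts (F2112, hTERT), dosed 60 min, then exposed to the DSB inducer NCS for 30 min.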
An asterisk follows results filed as active. Calls follow the shape of the dose curve; as a rule, active = well fitted activation curve with a large enough effect; inconclusive = small, poorly fitted or top-dose-only effect; inactive = no such curve, though single readings can be large or run the other way. Potency is read from the fitted curve at half-maximal effect.

For COc1ccc(C(CCNCc2ccc(F)cc2)c2ccc(F)cc2)cc1 (stereo not drawn) the results were Integrin act MD -50%, MCF10A rereplic 5.2µM*, Mito fusion yeast -20% and A-T KAP1 phos 1%.
Screening COc1ccc(CN2CCN(CC3CC3)CC2CCO)c(C)c1C (stereo not drawn) returned SW480 rereplic -42%, Integrin act MD 9%, MCF10A rereplic 26µM*, Mito fusion yeast -3% and A-T KAP1 phos -5%.
Nc1ccccc1NC1=CC(=O)CC(c2ccco2)C1 (stereo not drawn) was read as SW480 rereplic -4%, Integrin act MD 6%, MCF10A rereplic -6%, Mito fusion yeast 11% and A-T KAP1 phos -1%.
For C=CCn1c(COc2ccccc2)nnc1SCc1ccc(C#N)cc1 the results were SW480 rereplic -1%, Integrin act MD -4%, MCF10A rereplic -1%, Mito fusion yeast -25% and A-T KAP1 phos 13%.
Cc1ccc(C(C)C)c(OCC(=O)Nc2ccc3c(c2)nc(CCN2CCCCC2)n3C)c1 was read as SW480 rereplic inconclusive, Integrin act MD -66%, MCF10A rereplic inconclusive, Mito fusion yeast 25% and A-T KAP1 phos 4%.
Cc1ccc(C(=O)Nc2ccc(N3CCN(C)CC3)cc2)cc1C was read as SW480 rereplic inconclusive, Integrin act MD 0%, MCF10A rereplic 13%, Mito fusion yeast -3% and A-T KAP1 phos -5%.
O=C(/C=C/c1ccncc1)c1ccc(NC(=O)c2ccccc2F)cc1 was read as SW480 rereplic 4.1µM*, Integrin act MD -73%, MCF10A rereplic 3.7µM*, Mito fusion yeast inconclusive and A-T KAP1 phos 5%.
`Cc1c(C(=O)C(=O)N2CC=C(c3ccccc3)CC2)c2ccccc2n1C` gave SW480 rereplic 7.3µM*, Integrin act MD -11%, MCF10A rereplic 2.3µM*, Mito fusion yeast 20% and A-T KAP1 phos -5%.
`CC(=O)N1N=C2c3ccccc3CCC2C1c1cccs1` (stereo not drawn) gave SW480 rereplic -12%, Integrin act MD -7%, MCF10A rereplic -2%, Mito fusion yeast 13% and A-T KAP1 phos 6%.
O=C(c1cc2cc(F)ccc2[nH]1)N1CCC(Cc2ccccc2)CC1 was read as SW480 rereplic 5%, Integrin act MD 16%, MCF10A rereplic 8.2µM*, Mito fusion yeast 3% and A-T KAP1 phos 12%.
Screening CSc1ccc(C(c2c(C(=O)O)[nH]c3ccccc23)c2c(C(=O)O)[nH]c3ccccc23)cc1 returned SW480 rereplic inconclusive, Integrin act MD 3%, MCF10A rereplic 21µM*, Mito fusion yeast 3% and A-T KAP1 phos 11%.
COc1ccc2c(c1)C(C)=CC(C)(C)N2S(=O)(=O)c1ccc(C)cc1 was read as SW480 rereplic 13µM*, Integrin act MD -42%, MCF10A rereplic inconclusive, Mito fusion yeast 12% and A-T KAP1 phos -6%.
`CC(c1ccc2ccccc2c1)c1ccccc1C(=O)O` (stereo not drawn) gave Integrin act MD -7%.
Screening COC(=O)CC/C(O)=C1\C(=O)CC(C)(C)CC1=Nc1ccccc1OC returned SW480 rereplic 8%, Integrin act MD 6%, MCF10A rereplic -3%, Mito fusion yeast 5% and A-T KAP1 phos -1%.
C#CCn1c(=NC(=O)c2ccc(Cl)s2)sc2cccc(OC)c21 was read as SW480 rereplic 11%, Integrin act MD 7%, MCF10A rereplic 18µM*, Mito fusion yeast 4% and A-T KAP1 phos 9%.
Screening CCc1cccc2c(C#N)cn(CC(=O)NCCOC)c12 returned SW480 rereplic -1%, Integrin act MD 18%, MCF10A rereplic -1%, Mito fusion yeast 2% and A-T KAP1 phos 16%.
Screening CCCCOCCCNC(=O)C1CCCCC1 returned SW480 rereplic inconclusive, Integrin act MD -7%, MCF10A rereplic 12µM*, Mito fusion yeast 1% and A-T KAP1 phos 17%.
Screening OCCNc1c2ccccc2nc2c(F)c(F)c(F)c(F)c12 returned SW480 rereplic 13µM*, Integrin act MD -38%, MCF10A rereplic inconclusive, Mito fusion yeast 15% and A-T KAP1 phos -2%.
